Assay results taken from PubChem BioAssay (EPA / NIEHS).
Calls of active or inactive are those of the source. The calls were made as follows: active = hit-call score of the fitted dose curve at least 0.9, where 1 is the maximum; inactive = score below 0.9.

Molecular target: Signal transducer and activator of transcription 3 (Homo sapiens) (UniProt P40763)
Experiment: ATG_STAT3_CIS: Attagene CIS-FACTORIAL HepG2 Assay for human Signal Transducer and Activator of Transcription 3 (STAT3) (AID 2282963)
Conditions: HepG2, Attagene cis-factorial STAT3 reporter transcription; actives raise or lower the signal
Procedure, shortened: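 HepG2 cells transiently transfected with cis-element-driven multiple reporter transcription units; after 24 h chemical exposure, reporter mRNA measured by RT-PCR, 6-FAM primer-extension labelling, HpaI digestion and capillary electrophoresis. Bidirectional fitting versus DMSO baseline.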

Chain of Signal transducer and activator of transcription 3 (Homo sapiens) (P40763 whole entry, looked up): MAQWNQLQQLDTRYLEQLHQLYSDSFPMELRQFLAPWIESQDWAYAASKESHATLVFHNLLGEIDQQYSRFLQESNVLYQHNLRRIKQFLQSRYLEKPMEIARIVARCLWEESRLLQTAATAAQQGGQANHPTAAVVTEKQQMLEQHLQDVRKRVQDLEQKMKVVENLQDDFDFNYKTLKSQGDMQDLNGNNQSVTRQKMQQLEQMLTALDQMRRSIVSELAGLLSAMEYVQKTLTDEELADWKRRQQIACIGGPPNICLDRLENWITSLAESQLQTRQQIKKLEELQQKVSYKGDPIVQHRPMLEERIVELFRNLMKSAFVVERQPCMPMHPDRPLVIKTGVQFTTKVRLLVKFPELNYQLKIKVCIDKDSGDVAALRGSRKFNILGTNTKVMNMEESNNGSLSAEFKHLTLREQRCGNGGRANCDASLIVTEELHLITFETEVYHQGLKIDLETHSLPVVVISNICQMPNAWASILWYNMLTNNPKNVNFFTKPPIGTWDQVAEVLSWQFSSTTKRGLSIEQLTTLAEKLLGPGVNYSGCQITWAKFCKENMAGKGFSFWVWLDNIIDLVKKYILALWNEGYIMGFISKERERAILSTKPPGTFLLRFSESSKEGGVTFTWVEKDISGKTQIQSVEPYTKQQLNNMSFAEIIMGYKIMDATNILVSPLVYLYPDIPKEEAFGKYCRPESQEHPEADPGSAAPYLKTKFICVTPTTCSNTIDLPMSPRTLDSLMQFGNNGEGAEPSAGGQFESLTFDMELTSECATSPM

outcome, inactive:
CN(C)CCCN1c2ccccc2Sc2ccc(Cl)cc21
O=C1CCCCC1
CC(C)OC(=O)C(C)(C)Oc1ccc(C(=O)c2ccc(Cl)cc2)cc1
CO[C@@H]1COCC[C@@H]1N[C@@H]1CC[C@@](C(=O)N2CCc3ncc(C(F)(F)F)cc3C2)(C(C)C)C1
CC(=O)OC1CC(C)OC(C)O1 (configuration not stated)
Cn1cnc2c1c(=O)[nH]c(=O)n2C
CC(C)(O)c1ccc(CNC(=O)c2cccnc2Oc2ccc(F)cc2)cc1
CCCC(=O)O
COC(=O)CCC(=O)OC
C#CC(O)C(CC)CCCC (configuration not stated)
NCCOCCOCCN
Nc1nc(Cl)nc2c1ncn2[C@H]1C[C@H](O)[C@@H](CO)O1
CCCCCCCCCCCCCCOS(=O)(=O)O
Cc1c(C)c2c(c(C)c1O)CCC(C)(COc1ccc(CC3SC(=O)NC3=O)cc1)O2 (configuration not stated)
CC1=C(C)S(=O)(=O)CCS1(=O)=O
O=C1O[C@H]([C@H](O)CO)C(O)=C1O
OCC(CO)n1cnc(-c2ccc(F)cc2)c1-c1ccnc(Oc2ccccc2)n1
